Bioassay records (PubChem BioAssay)
The list is not random: actives were taken first. Their share in the collection is about 0.9%.
TAR Tat displ: TAR RNA-Tat peptide displacers, HIV-1, primary screen, biochemical, FRET, FAM/TAMRA-labeled Tat | HIV-1 TAR RNA, Tat peptide displacement FRET; stronger effect = higher value | z-score (concentration not given with the values) | 0.6% of 100,000 active; active = z-score of 3 or more in at least 2 runs
CDC25B-CDK2 inh: primary biochemical HTRF screen for blockers of M-phase inducer phosphatase 2 binding to CDK2/cyclin A | P30305+P24941 | HTRF CDC25B-CDK2/CyclinA binding, anti-His/anti-Flag; stronger effect = higher value | z-score (concentration not given with the values) | 0.72% of 94,000 active; in the data active = z-score above about 3.2
* marks the source's active call; other numbers are inactive results; . = no result given.

SMILES	TAR Tat displ	CDC25B-CDK2 inh
COc1ccc2ccccc2c1C1CC(=O)N2CN(Cc3ccccc3)CSC2=C1C#N (stereo not given)	1.6	5.4*
CCn1c(C(=O)N2CCC(C(=O)N3CCCCCC3)CC2)cc2sccc21	.	-0.58
O=C(Nc1c(C(=O)N2CCOCC2)oc2ccccc12)c1cc(-c2cccs2)on1	1	-2.2
CCN(CC)S(=O)(=O)N(CC(=O)O)CC(=O)O	0.75	.
COc1ccc(CN2CSC3=C(C#N)C(c4cccc(OC)c4)CC(=O)N3C2)cc1 (stereo not given)	-0.14	7.6*
CCC(=O)N1CCc2cc(Br)cc(S(=O)(=O)NCCN3CCCCC3C)c21 (stereo not given)	.	3.4
O=C1COc2ccc(S(=O)(=O)N3CCC(C(=O)N4CCCCC4)CC3)cc2N1	1.9	.
O=C(O)c1cc(O)c2c(c1)C(=O)c1cc(O)cc(O)c1C2=O	9.5*	.
O=C(c1cc2ccc3cccnc3c2[nH]1)N1CCN(c2ccc(F)cc2)CC1	0.98	.
COC(=O)c1sc2ccccc2c1S(=O)(=O)NCc1ccc2c(c1)OCO2	-0.38	.
O=S1(=O)C[C@H](NCc2ccccc2)[C@@H](S(=O)(=O)c2ccccc2)C1	-1.2	-1.4
Cc1nc2c(C)cccn2c(=O)c1Cc1nnc(SCC(=O)Nc2ccc(C(C)C)cc2)n1C	-0.62	-0.42
CN(CC(=O)N1CCN(Cc2ccccc2)CC1)S(=O)(=O)c1ccc2c(c1)CCC(=O)N2	.	-0.67
CCCCN1C(=O)C(O)(CC(=O)c2ccc(C(C)C)cc2)c2ccccc21 (stereo not given)	-0.21	-0.27
COc1cccc(C2CC(=O)N3CN(Cc4ccccc4)CSC3=C2C#N)c1OC (stereo not given)	-0.36	5.5*
COc1ccc(-c2cc3nc(C)cc(NCC(C)C)n3n2)cc1OC	2.6	-0.86
CCS(=O)(=O)N1CCCc2ccc(NS(=O)(=O)c3cc(F)ccc3F)cc21	-0.35	.
N#Cc1ccc(-c2cc(C(=O)O)c3c(ccc4ccccc43)n2)cc1	.	12*
N#CC1=C2SCC(O)(c3ccccc3)N2C(=O)CC1c1cccs1 (stereo not given)	.	-2.3
O=C(Cn1ccn(Cc2ccc(Cl)cc2)c(=O)c1=O)c1ccc(F)cc1	-0.15	.
COc1cc(C2SC(NC(C)=O)=NN2C(C)=O)cc(Br)c1OC(=O)c1cccs1 (stereo not given)	2.1	-0.27
CCOC(=O)c1nn(-c2ccc(Cl)cc2)c(=O)c(C#N)c1C	0.3	-1.2
COc1ccc2c(c1)OCC(Cc1ccc(OC)c(OC)c1)C2=O (stereo not given)	14*	.
O=C(O)CN(CC(=O)O)CC(=O)O	.	3.6*
COc1cccc(OCCSc2nc3ccccc3[nH]2)c1	.	-0.7
SMILES	TAR Tat displ	CDC25B-CDK2 inh
N#CC1=C2SCN(c3ccc(Br)cc3)CN2C(=O)CC1c1ccccc1F (stereo not given)	-1.9	7.3*
O=C(O)/C=C/C(=O)Nc1ccc2c(c1)C(=O)c1ccccc1C2=O	.	6.1*
O=c1c(O)c(-c2ccccc2)oc2cc(O)cc(O)c12	1.1	.
CCCN(CCC)S(=O)(=O)c1ccc2c(c1)n(C)c(=O)c(=O)n2C	1.1	-0.46
N#CC1=C2SCN(c3ccccc3)CN2C(=O)CC1c1cccc(Br)c1 (stereo not given)	-3.3	6.9*
Cc1cc(C(=O)C(=O)Nc2nnc(-c3ccco3)s2)c(C)n1-c1cccc(Cl)c1	8.6*	-0.62
COc1ccc(-c2cc3c4c(C)n(Cc5ccc6c(c5)OCO6)c(C)c4c(C)nn3c2)cc1	-0.06	-1.7
CS(=O)(=O)CS(=O)(=O)NNc1ncc(C(F)(F)F)cc1Cl	.	0.35
N#CC1=C2SCN(C3CCCC3)CN2C(=O)CC1c1ccc(Cl)cc1 (stereo not given)	0.27	0.82
CSc1ccc(NC(=O)NCCN2CCc3ccccc3C2)cc1	1.5	13*
Cc1ncc(CCCCN(C)C)c2c1[nH]c1ccccc12	3.7	1.1
CC1(C)CC(=O)C2=C(C1)Nc1ccccc1NC2c1cccc2ccccc12 (stereo not given)	.	13*
COc1ccc(Br)cc1C1CC(=O)N2CN(c3ccc(F)cc3)CSC2=C1C#N (stereo not given)	-4	4.4*
NCCc1ccc(O)c(O)c1	25*	-0.08
COc1ccc(-n2ccn3c(=O)[nH]nc3c2=O)cc1	-0.81	-0.51
O=c1c2c(-c3ccccc3)csc2ncn1Cc1ccc(F)cc1	0.36	-0.44
Nc1ncccc1NC(=O)CCC(=O)O	0.11	14*
Cc1ccc2nc(-c3cccnc3)cc(C(=O)NCc3ccc4c(c3)OCO4)c2c1	-1.1	.
COc1cc(CNCCSc2nnnn2C)cc(Br)c1OCc1ccc(F)cc1	1.5	1.4
CSc1ccc(NC(=O)NCCCN2CCc3ccccc3C2)cc1	-0.99	0.37
COc1ccc(N(C)S(=O)(=O)c2ccsc2C(=O)O)cc1	0.78	-0.97
CC1CCCC(NC(=O)C2(C)Cn3c(cc4occc43)C(=O)N2CC2CCCO2)C1C (stereo not given)	6.8*	.
CCCn1nc(-n2cnnc2)c(NS(=O)(=O)c2cc(OC)ccc2OC)c1C	0.42	-2.7
COc1ccc(N2CSC3=C(C#N)C(c4cccc(OC)c4OC)CC(=O)N3C2)c(OC)c1 (stereo not given)	-0.92	5.7*
CCc1nnc(SCC(=O)Nc2ccc(Br)cc2F)c2cc3sccc3n12	3.4	.
SMILES	TAR Tat displ	CDC25B-CDK2 inh
CCCN(Cc1ccc(F)cc1)Cc1cc(=O)c2cc(C)ccc2[nH]1	1.2	.
CCC(=O)N1c2ccccc2CC1C(=O)NC1CCCCC1 (stereo not given)	1.3	.
Cc1n(CC(=O)c2ccc(C(C)(C)C)cc2)c2ccccc2[n+]1C	1.4	-0.01
CCOCCCNc1cc(N2CCN(C3CCCCC3)CC2)c2noc3c2c1C(=O)c1ccccc1-3	1.5	-1.8
CCc1ccc(-c2cn3c(n2)sc2cc(C(=O)N4CCN(c5ncccn5)CC4)ccc23)cc1	2.2	.
O=C(CSc1ncnc2c1sc1cccc(F)c12)NCCc1ccco1	12*	.
Cc1nnc(NC(=O)CSc2nc3c(c(=O)n2-c2ccc(Br)cc2)SCC3)s1	0.87	-1.8
COc1ccc2c(c1)OCC(Cc1ccc(OC)c(OC(C)=O)c1)C2=O (stereo not given)	1.1	.
CCC(=O)OCc1cc(=O)n2nc(-c3cccs3)sc2n1	19*	.
CCOC(=O)c1nn(-c2ccc(C)cc2)c(=O)c2c(N)scc12	-5.5	18*
COc1cc(C)c2c(c1C=O)Oc1c(c(C)c(O)c3c1C(O)OC3=O)OC2=O (stereo not given)	0.93	.
COc1ccc(Cl)c(Cn2c(NCCN)nc3c2c(=O)n(C)c(=O)n3C)c1	3.6*	4.6
COc1ccc(Br)cc1C1CC(=O)N2CN(C)CSC2=C1C#N (stereo not given)	3.3	5
Cc1oc2c(O)c(O)ccc2c(=O)c1-c1ccccc1	.	-5
CC(=O)N1c2ccc(S(=O)(=O)N3c4ccccc4CC3C)cc2CC1C (stereo not given)	0.07	.
O=C(NCCN1CCc2ccccc2C1)Nc1ccccc1F	-0.3	-0.6
O=c1ccc(-c2ccccc2)nn1Cc1nnc(SCc2ccc(F)cc2)o1	1	.
COc1ccc(C2CC(c3c(O)n(C)c(=O)n(C)c3=O)=Nc3ccccc3S2)cc1OC (stereo not given)	2.3	20*
Cc1cc2c(s1)CCc1cc(C(=O)N3CCOCC3)sc1-2	2.2	.
Cc1cc(C(=O)O)ccc1-n1c(C)ccc1C	.	-1.1
O=C(O)c1cccc(-c2nc3ccccc3[nH]2)c1	.	-2.1
Cc1cccc(CN2CCc3c(Br)cccc3C2)c1	-0.6	-1.6
COc1cc(OC)c(NC(=O)Nc2sc3nc4n(c(=O)c3c2C)CCC(C)CC4)cc1Cl (stereo not given)	0.31	11*
C[C@@H]1O[C@@H](OC2O[C@@H](COc3cc(O)c4c(=O)cc(-c5ccc(O)cc5)oc4c3)[C@@H](O)[C@@H](O)[C@@H]2O)[C@H](O)[C@H](O)[C@H]1O (stereo not given in full)	1.2	.
Cc1ccc(S(=O)(=O)Nc2ccc(O)c3cccnc23)cc1	0.05	8.3*
Cc1cc(C)cc(OCc2cc(=O)n3oc(C)cc3n2)c1	0.64	-0.7
